# Test results taken from PubChem BioAssay (EPA / NIEHS).
# Inconclusive results are not listed. Calls of active or inactive are those of the source. Rule for the calls: active = hit-call score of the fitted dose curve at least 0.9, where 1 is the maximum; inconclusive = response in the unintended direction; inactive = score below 0.9.
# Read-out: xenobiotic metabolism (CYP1A1), CYP1A1 (gene 1543)
# Test: CLD_CYP1A1_6hr: CellzDirect (CLD) Gene Expression Assay for xenobiotic metabolism (CYP1A1) at 6 hours (AID 2283661);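 for AC50: potency for transcript induction above DMSO vehicle baseline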
# Protocol: CLD_6hr is a cell-based, multiplexed-readout assay that uses hepatocyte, a human liver primary cell, with measurements taken at 6 hours after chemical dosing in a 96-well plate.CLD_CYP1A1_6hr is one of 16 assay component(s) measured or calculated from the CLD_6hr assay. It is designed to make measurements of mRNA induction, a form of inducible reporter, as detected with chemiluminescence signals by Quantitative Nuclease Protection Assay (qNPA) technology.Data from the assay component CLD_CYP1A1_6hr was analyzed at the endpoint, CLD_CYP1A1_6hr, in the positive analysis fitting direction relative to DMSO as the negative control and baseline of activity. Using a type of inducible reporter, gain-of-signal activity can be used to understand changes in the reporter gene as they relate to the gene CYP1A1. Furthermore, this assay endpoint can be referred to as a primary readout. To generalize the intended target to other relatable targets, this assay endpoint is annotated to the cyp intended target family, where subfamily is xenobiotic metabolism.
# Human hepatocyte cultures were treated daily for two consecutive days with fresh dosing solutions containing appropriate concentrations of the 320 ToxCast chemicals (chemical identities were blinded to CellzDirect and other ToxCast collaborators), vehicle control (0.2% DMSO), and positive control inducers as summarized in Table 1. Due to the large number of treatment groups and chemicals examined, the ToxCast chemicals were divided into two groups (spanning two independent cultures of hepatocytes from separate donor preparations (Hu778: ToxCast plates 1 and 2; Hu776: ToxCast plates 3 and 4). Each preparation of human hepatocyte cultures was treated with respective vehicle control, medium only control, set of six positive controls/reference chemicals for the five hepatic receptor pathways, and a subset of eight of the ToxCast chemicals (indoxacarb, pyrithiobac-sodium, norflurazon, cyhalofop-butyl, methomyl, thiram, acetochlor, and propiconazole). These replicate data, coupled with internal replicates designed within the blinded ToxCast chemical library, provided additional data to evaluate interindividual differences between hepatocyte preparations and their potential impact on chemical profiles.Cell morphology and integrity were evaluated using phase-contrast microscopy as an indicator of hepatocyte cell health (Tyson & Green, 1987). Cultures for each treatment group (i.e., media, vehicle [0.2% DMSO], positive control inducers [multiple concentrations], and the ToxCast chemicals [multiple concentrations]) were observed and cell morphology was assessed relative to vehicle control cultures at each harvest time point (0, 6, 24, or 48 h). […] Images were evaluated at the conclusion of the study to assess changes in cell integrity and account for the effects of chemical exposure on uncharacteristic changes in concentration-dependent gene expression profiles. The results from these determinations of apparent cytotoxicity were annotated (yes/no) alongside the corresponding qNPA data for reference.At the conclusion of each treatment period, hepatocyte cultures (96-well) were washed with 1 volume of HBSS, lysed by addition of 25 ul ArrayPlate lysis buffer (HTG, Tucson, AZ), and 70 ul/well of Denaturation Oil, denatured by incubation at 95C for 10 min, and frozen at approximately -70C until analysis by nuclease protection assay (qNPA) (Roberts et al., 2007). For qNPA analysis, cell lysates were thawed at 50C for approximately 30 min, qNPA probes were added, and samples were incubated at 95C for 10 min to begin the detection process by denaturing the target RNA, dissociating the duplexes and secondary structure hybridization. At the conclusion of the hybridization period, S1 nuclease reagent was added to each sample to digest all nonprotected nucleotides at 50C for 60-90 min. […]
Structure (SMILES),outcome,AC50
Cc1c(COC(=O)[C@@H]2[C@H](/C=C(\Cl)C(F)(F)F)C2(C)C)cccc1-c1ccccc1,inactive,–
COc1ccc(-c2ccccc2)cc1NNC(=O)OC(C)C,–,0.429 µM (active)
CC(C)NC(=O)N1CC(=O)N(c2cc(Cl)cc(Cl)c2)C1=O,–,8.11 µM (active)
Nc1cnn(-c2ccccc2)c(=O)c1Cl,–,5.67 µM (active)
O=C(O)c1c(Cl)ccc2cc(Cl)cnc12,inactive,–
CCNP(=S)(OC)O/C(C)=C/C(=O)OC(C)C (stereo not given),–,3.37 µM (active)
OC(c1ccc(Cl)cc1)(c1ccc(Cl)cc1)C(Cl)(Cl)Cl,inactive,–
CCCCC(C#N)(Cn1cncn1)c1ccc(Cl)cc1 (stereo not given),–,3.97 µM (active)
CCC(C)n1c(=O)[nH]c(C)c(Br)c1=O (stereo not given),–,7.21 µM (active)
CNC(=O)Oc1cccc2ccccc12,–,4.68 µM (active)
CN=C=S,inactive,–
CC1(C)C(C=C(Cl)Cl)C1C(=O)OC(C#N)c1cccc(Oc2ccccc2)c1 (stereo not given),–,2.78 µM (active)
COP(=O)(OC)O/C(C)=C/C(=O)N(C)C,inactive,–
Cn1c(-c2ccccc2)cc(-c2ccccc2)[n+]1C,inactive,–
CCSC(=O)N1CCCCCC1,inactive,–
CNC(=O)N(C)c1nnc(C(C)(C)C)s1,–,0.00579 µM (active)
CCOC(=O)C(C)OC(=O)c1cc(Oc2ccc(C(F)(F)F)cc2Cl)ccc1[N+](=O)[O-] (stereo not given),–,4.58 µM (active)
CCOP(=S)(OCC)Oc1nc(Cl)n(C(C)C)n1,–,2.55 µM (active)
COP(=S)(OC)Oc1ccc([N+](=O)[O-])c(C)c1,–,1.22 µM (active)
N#CN=C1SCCN1Cc1ccc(Cl)nc1,inactive,–

Structure (SMILES),outcome,AC50
CCCN(CC)CC1COC2(CCC(C(C)(C)C)CC2)O1 (stereo not given),inactive,–
CCOc1nc(F)cc2nc(S(=O)(=O)Nc3c(Cl)cccc3Cl)nn12,inactive,–
CCNC(=O)NC(=O)C(C#N)=NOC,inactive,–
CS(=O)(=O)c1ccc(C(=O)C2C(=O)CCCC2=O)c([N+](=O)[O-])c1,inactive,–
CCOc1cc(C(C)(C)C)ccc1C1COC(c2c(F)cccc2F)=N1 (stereo not given),inactive,–
O=c1n(Cl)c(=O)n(Cl)c(=O)n1Cl,–,11.3 µM (active)
O=P(O)(O)CCCl,inactive,–
CSC(=O)c1c(C(F)F)nc(C(F)(F)F)c(C(=O)SC)c1CC(C)C,–,5.31 µM (active)
N#Cc1c[nH]cc1-c1cccc2c1OC(F)(F)O2,–,0.9 µM (active)
Clc1nc(Cl)nc(Nc2ccccc2Cl)n1,inactive,–
CC(C)C1(C)N=C(c2ncccc2C(=O)O)NC1=O (stereo not given),–,1.9 µM (active)
O=C(Nc1ccccc1-c1ccc(Cl)cc1)c1cccnc1Cl,–,2.46 µM (active)
CCN(CC)C(=O)C(C)Oc1cccc2ccccc12 (stereo not given),–,3.97 µM (active)
CC(C)N1C(=O)c2ccccc2NS1(=O)=O,inactive,–
CCOc1nc(C(Cl)(Cl)Cl)ns1,–,8.85 µM (active)
CC(C)=CC1C(C(=O)OCc2coc(Cc3ccccc3)c2)C1(C)C (stereo not given),inactive,–
CCCCOCN(C(=O)CCl)c1c(CC)cccc1CC,–,5.21 µM (active)
CCN(CC)c1nc(C)cc(OP(=S)(OC)OC)n1,–,4.71 µM (active)
CS(=O)(=O)c1cc(C(F)(F)F)ccc1C(=O)c1cnoc1C1CC1,inactive,–
COCC(=O)N(c1c(C)cccc1C)C(C)C(=O)OC (stereo not given),–,20 µM (active)
